# a7 integrin act: integrin-mediated muscular dystrophy alleviation activation | AID 624291 | alpha7betagal myoblasts, beta-gal FDG fluorescence, 48 h | 350,000 compounds, 0.064% hits | Potency, µM (titrated, usually from 38.3 µM), inactives show at the highest dose activation, actives largely listed as activators;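 note: potency is the fitted concentration of half-maximal effect; 100% = response of the positive control SU9516; nearly all actives have a fitted effect of over 60% in size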
#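 Alpha7betagal+/- myoblasts (passage 13) were plated 16-24 hr, then exposed to compounds (1:260 dilution of DMSO stock) for 48 hours at 37C. After MPER lysis, β-galactosidase reporter activity was read as FDG fluorescence (ex 480/em 540) after 30 minutes.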
# uPA surface inh: blocks generation of uPA at the cell surface. cell surface uPA generation assay, qHTS. Potency, µM (series often up to 38.3 µM), for inactives: at the top dose activity change, negative = inhibition, hits mostly inhibitors. 330,000 compounds, 0.31% hits; active = well fitted inhibition curve with a large enough effect; inconclusive = small, poorly fitted or top-dose-only effect; inactive = no such curve, though single readings can be large or run the other way; tested in mouse RAW 264.7 cells; note: potency is the fitted concentration of half-maximal effect; % is set by controls: 0 for no effect and ±100 for the full control effect; nearly all actives have a fitted effect of over 55% in size
# Nrf2 ARE act: Nrf2 pathway activation | AREc32 ARE-luciferase reporter (MCF7-derived line), luminescence, 24 h | Potency, µM (highest dose often 46.1 µM), for the others: top-dose activation, actives largely listed as activators | 410,000 compounds, 0.31% hits | AID 624171; note: potency is the fitted concentration of half-maximal effect; % of control where 0% means no effect; nearly all actives have a fitted effect of over 65% in size
#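 Each well held 1000 AREc32 cells, which were incubated with compound for 24 hr at 37 deg C after overnight attachment, and ARE reporter activity was quantified by firefly luciferase luminescence.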
# ALOX12 inh: blocks human arachidonate 12S-lipoxygenase. P18054. purified 12hLO, xylenol orange hydroperoxide absorbance. Potency, µM (top dose mostly 108 µM), inactives show top-dose activity change, negative = inhibition, actives largely listed as inhibitors. 580,000 compounds, 1.1% hits. AID 1671190; note: potency is the fitted concentration of half-maximal effect; % is set by controls: 0 for no effect and ±100 for the full control effect
# Target sequence (P18054 whole entry, looked up): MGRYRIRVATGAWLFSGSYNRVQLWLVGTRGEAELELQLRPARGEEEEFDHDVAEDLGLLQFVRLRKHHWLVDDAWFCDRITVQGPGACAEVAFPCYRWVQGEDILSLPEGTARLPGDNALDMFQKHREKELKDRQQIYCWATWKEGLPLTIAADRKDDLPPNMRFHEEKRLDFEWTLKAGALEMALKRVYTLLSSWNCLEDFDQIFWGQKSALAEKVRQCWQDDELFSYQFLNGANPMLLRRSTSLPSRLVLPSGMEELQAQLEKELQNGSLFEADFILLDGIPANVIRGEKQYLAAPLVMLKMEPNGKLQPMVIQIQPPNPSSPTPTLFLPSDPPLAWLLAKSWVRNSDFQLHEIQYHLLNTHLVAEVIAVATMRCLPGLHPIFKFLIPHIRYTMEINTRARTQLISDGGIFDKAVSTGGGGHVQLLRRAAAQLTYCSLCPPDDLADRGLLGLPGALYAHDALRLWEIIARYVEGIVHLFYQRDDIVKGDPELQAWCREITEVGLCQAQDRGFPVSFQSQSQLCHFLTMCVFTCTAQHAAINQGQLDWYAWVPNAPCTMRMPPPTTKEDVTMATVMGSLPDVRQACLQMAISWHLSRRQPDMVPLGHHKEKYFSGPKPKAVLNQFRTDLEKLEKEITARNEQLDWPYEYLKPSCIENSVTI
#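 Purified human 12hLO (150 nM final) in 25 mM Hepes, 0.01% Triton X-100, pH 7.0 was preincubated 15 min at room temperature with compound. Then 40 uM arachidonic acid was added, 30 min. Hydroperoxide was read by Fe-XO absorbance ratio 573/405 nm.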
# IL2 activator: IL-2 activation; IL-2 activation reporter assay, cell-based qHTS; stimulated with anti-CD3/CD4/CD28 beads; in transgenic mouse T cells; activation, % (series mostly up to about 46 µM); 360,000 compounds, 0.065% hits; in the data active = activation above about 50%; inconclusive = mostly about 30% to 49%; note: 0% is about no effect
#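 Readout is EGFP and DsRed signal by fluorescent plate cytometry after 18 h at 37 degrees C. Transgenic mouse T cells (750/well) received compound for 60 min before bead stimulation (anti-CD3, anti-CD4, anti-CD28); memory T cells served as non-tolerant control.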
# * marks the source's active call; other numbers are inactive results; ? = inconclusive; . = not tested or not shown; ! = a repeat was not active; [ ] = another dose, or the depositor's remark. Sampled rows, rich in hits. Any-hit rate of the full collection: about 1.5%. Unless noted, calls come from the whole dose curve; as a rule, active = well fitted curve in the direction sought with a large enough effect; inconclusive = small, poorly fitted or top-dose-only effect, or another doubt; inactive = no such curve, though single readings can be large; an effect the other way counts as inactive or inconclusive.
SMILES,a7 integrin act,uPA surface inh,Nrf2 ARE act,ALOX12 inh,IL2 activator
COc1cc(/C=C(/C#N)C(=O)Nc2cccc3ncccc23)cc(OC)c1OC,.,.,.,16µM*,.
CCOC(=O)CSC1=NC(=O)/C(=C/c2ccc(Br)cc2)S1,-19%,-4%,25%,40µM*,-4
COc1ccc([N+](=O)[O-])cc1NS(=O)(=O)c1ccc(C)cc1,-8%,-8%,-1%,8%,-3
O=C(Nc1cc(-c2nc3ncccc3o2)ccc1Cl)c1cccs1,16%,-1%,6.3µM*,5%,-1
Cc1ccc(CN(Cc2cc(=O)n3[nH]c(-c4cccc(C)c4)cc3n2)CC(C)C)cc1,.,.,.,0%,.
O=C(NC(=S)Nc1nc2c(s1)CCCC2)c1ccccc1,2%,4%,2.5µM*,-7%,1
Clc1cccc(-c2noc(-c3ccc[nH]3)n2)c1,.,.,.,45µM*,.
O=C(O)c1ccc(Nc2nc(-c3cc4ccccc4oc3=O)cs2)cc1O,28%,3%,5%,40µM*,1
CCN(CC)c1nc2ccccc2nc1C(C#N)S(=O)(=O)c1ccc(C)cc1 (configuration not stated),.,.,.,14µM*,.
O=C1NC(=O)/C(=C/c2ccc(-c3cc(C(=O)O)ccc3Cl)o2)S1,?,-9%,0%,?,0
C/C(=C\C(=O)c1ccc(C)o1)Nc1ccc(C(=O)O)cc1C,6%,0%,0%,25µM*,0
COC(=O)C1=C(C)NC(=S)NC1c1ccc(-c2cc(Cl)ccc2Cl)o1 (configuration not stated),0%,6%,4%,18µM*,-4
O=C(C1CCN(C(=O)N2CC3CC(C2)[C@H]2CCCC(=O)N2C3)CC1)N1CCN(c2ncccn2)CC1 (some centres not stated),.,.,.,58%,.
O=C(NC(=S)Nc1ccc(Oc2ccc(Cl)cc2)cc1)c1ccccc1,0%,-4%,-1%,8.9µM*,0
COc1cc2c(cc1NC(=O)CCCOc1ccccc1)oc1ccccc12,.,.,.,-2%,.
Cc1ccc(/C(=N/Nc2ncnc3ccccc23)C(=O)O)cc1,-13%,-3%,8%,-17%,1
CCOC(=O)c1sc(NC(=O)c2cc3ccccc3o2)nc1C,-5%,-4%,-3%,-2%,0
CC1=CC(=O)C(C(=O)/C=C/c2ccc(C)s2)C(=O)O1 (configuration not stated),.,.,.,14µM*,.
Cc1noc(C)c1S(=O)(=O)N(C)C1CCc2ccccc21 (configuration not stated),.,.,.,91%[176 µM],.
O=C1C(F)=CC(COC(c2ccccc2)(c2ccccc2)c2ccccc2)OC1n1cc(F)c(=O)[nH]c1=O (configuration not stated),-51%,-12%,17%,8.9µM*,-6
CS(=O)(=O)N(C1CC1)C1CCOC2(CCN(C(=O)NCc3ccccc3)CC2)C1 (configuration not stated),.,.,.,-9%,.
O=C(NCc1ccccc1)C(c1ccccc1F)n1c(=O)c(-c2ccco2)nc2ccccc21 (configuration not stated),.,.,.,?,0
Cc1ccccc1-c1ccc(COc2ccc3c(cnn3CCC(=O)O)c2)cc1,.,.,.,45µM*,.
S=C1NC(c2cccs2)=CC(c2ccc(Br)cc2)N1 (configuration not stated),18%,-1%,9%,40µM*,2
COc1ccc2c(COC(=O)c3n[nH]c4ccccc34)cc(=O)oc2c1,-2%,-3%,6%,-22%,1
SMILES,a7 integrin act,uPA surface inh,Nrf2 ARE act,ALOX12 inh,IL2 activator
S=C(NN=C(c1ccccc1)c1ccccn1)N(Cc1ccccn1)Cc1ccccn1,-55%,-12%,3%,45µM*,1
COc1cc(Cl)c(NC2=CC(=O)C(=O)c3ccccc32)c(OC)c1,-59%,3.2µM*,-1%,-2%,0
NC(=S)N/N=C/c1ccc(C2C=CCC2)s1 (configuration not stated),.,.,.,-47%,.
COc1ccc(C2Nc3ccc(C)cc3[C@H]3OCCC[C@@H]23)cc1Br (some centres not stated),.,.,.,-11%,.
O=C(c1ccc(F)cc1)c1ccc(N2CCCC2)cc1,-14%,1%,2%,32µM*,1
C=CCn1c(NS(=O)(=O)c2ccccc2)c(S(=O)(=O)c2ccc(C)cc2)c2nc3ccccc3nc21,-5%,-1%,0%,1%,-1
NS(=O)(=O)c1ccc(CCNC(=O)CNCCc2ccccc2)cc1,-16%,-2%,-1%,0.63µM*,0
O=C(Nc1ccc(F)cc1F)c1csc(-c2cccs2)n1,0%,2%,10µM*,0%,1
CC1(C(=O)OCC(=O)Nc2nc(-c3ccc(F)c(F)c3)cs2)CC1(Cl)Cl (configuration not stated),0%,-11%,0%,56µM*,-6
Cn1c(C(=O)N2CCN(c3ccccc3)CC2)cc2c1CCN(Cc1cccc(F)c1)C2,.,.,.,23%,.
Cc1nc(NC(=O)c2ccccc2)sc1-c1csc(Nc2ccccc2Cl)n1,.,.,.,40µM*,.
FC(F)(F)c1cccc(C2=NOC3(CCN(Cc4ccccc4)C3)C2)c1 (configuration not stated),.,.,.,7%[6.33 µM],.
Cc1ccc(NC(=O)CCl)cc1S(=O)(=O)N1CCCCCC1,-66%,-17%,4%,-5%,-1
CCN=c1scc(C)n1/N=C/c1cc(Br)c(O)c(Br)c1,-46%,10%,1%,25µM*,0
CCCCNC(=S)NNC(=O)c1csc(CC)c1,-18%,0%,1%,0%,-1
COc1ccc(-n2ncc3c(NCCC4=CCCCC4)ncnc32)cc1,.,.,1%,3.5µM*,.
N#CC(C(=O)OC1CCCCC1)c1nc2ccccc2nc1N1CCOCC1 (configuration not stated),0%,3%,0%,0%,70*
O=C(C1CCCC1)N1CCC2(CC1)CC(c1ccccc1)=NO2,.,.,.,6%[6.33 µM],.
Oc1ccc(NCc2ccccc2OCc2ccccc2)cc1,-46%,-10%,4%,11µM*!,-3
NC(=O)C1=C(Nc2ccc(Br)cc2F)c2ccccc2S1(=O)=O,.,.,.,17%,.
COc1ccc(CNc2ncnc3c2cnn3-c2ccc(C)c(C)c2)cc1,.,.,1%,-25%,.
COc1cccc(-c2nc(-c3nc4ccccc4s3)cs2)c1OC,.,.,.,5µM*,.
O=C(Nc1ccc2oc(-c3ccccc3F)cc(=O)c2c1)c1ccccc1Br,.,.,.,1%,.
COc1ccc([C@H]2CN(c3nnnn3-c3ccccc3)C[C@@H]2N)cc1,.,.,.,28%,.
COc1cc(-c2ccnc3nc(C4CCC4)nn23)cc(OC)c1OC,.,.,.,26%,.
SMILES,a7 integrin act,uPA surface inh,Nrf2 ARE act,ALOX12 inh,IL2 activator
CC(C)CNc1oc(-c2ccc(S(=O)(=O)N(C)C)cc2)nc1C#N,.,.,.,0%,.
CCN1C(=O)Cc2cc(C(=O)NCc3ccc4c(c3)OCO4)ccc21,.,.,.,12%,.
CCSc1ccccc1C(=O)Nc1ccc([N+](=O)[O-])cc1OC,28%,0%,1%,40µM*,1
Cc1cccc(NC(=O)N2CCCC(c3nn(C)c(=O)n3C3CCCC3)C2)c1 (configuration not stated),.,.,.,23%,.
CC(C)C(=O)N1CCC2(CC1)N(c1ccccc1)C(=O)CS2(=O)=O,.,.,.,30%,.
C=CCNCCCCOc1ccc(OCc2ccccc2)cc1,-35%,11µM*,0%,?,0
Fc1ccc(C2=CC(c3ccco3)n3nnnc3N2)cc1 (configuration not stated),-31%,-3%,13µM*,-9%,1

# Bioassay records: PubChem, National Center for Advancing Translational Sciences (NCATS)
